Screening data from PubChem BioAssay.
A selection: hits, their analogues and other compounds. The true share with any hit is near 7.2%.
FMDV antiviral: blocks foot and mouth disease virus | actives 1.2% (n = 410,000) | AID 1159524 | FMDV antiviral cell-based qHTS | Potency, µM (doses to about 57.9 µM), inactives show at the highest dose activity change, negative = inhibition, most hits filed as inhibitors; calls by dose curve; tested in HEK293T cells; note: read-out not given here; nearly all actives have a fitted effect of over 45% in size
HCV inhibitor: inhibitors of hepatitis C virus infection; Huh7.5.1 HCVcc-Cre infection, luciferase reporter, 44 h; Potency, µM (highest dose often 41.8 µM), without a hit: at the top dose activity change, negative = inhibition, usual class: inhibitors; actives 3.4% (n = 340,000); AID 651820
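1,000 cells/well; 4 h culture; + compound; + HCVcc-Cre (~0.5 moi); 44 h; luciferase substrate, RT 15 min; read 15 sec.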
LASV entry inh: blocks Lassa virus binding to or entry into cells | Lassa virus pseudotype entry inhibition, cell reporter | Potency, µM (series often up to 37.9 µM), for inactives: at the top dose activity change, negative = inhibition, actives largely listed as inhibitors | actives 1.2% (n = 300,000) | AID 540256; calls by dose curve; tested in HEK293 cells; note: nearly all actives have a fitted effect of over 50% in size
Marburg entry inh: inhibitors of Marburg virus binding or cell entry; Marburg virus pseudotyped entry inhibition, cell reporter; Potency, µM (doses to about 37.8 µM), without a hit: at the highest dose activity change, negative = inhibition, usual class: inhibitors; actives 1.8% (n = 300,000); AID 540276; calls by dose curve; tested in HEK293 cells
RE007 growth inh: less growth of the S. pombe RE007 Vpr strain; AID 651644; Potency, µM (top dose mostly 92.2 µM), without a hit: at the highest dose activity change, negative = less growth, hits mostly inhibitors; actives 0.21% (n = 360,000); S. pombe RE007 Vpr strain, BacTiter-Glo ATP luminescence, 24 h; active = well fitted falling curve with a large enough effect; inconclusive = small, poorly fitted or top-dose-only effect; inactive = no such curve, though single readings can be large or run the other way; note: nearly all actives have a fitted effect of over 50% in size
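Fission yeast RE007 carrying one integrated HIV-1 vpr copy, seeded at OD 0.01 in PMG+AL medium with 23 nL pinned compound. Grown 24 h at 30 degrees; viability read by BacTiter-Glo luminescence after 5 min.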
Sm TGR inh: inhibitors of Schistosoma mansoni thioredoxin glutathione reductase; Q962Y6; purified TGR, DTNB reduction, TNB absorbance 405 nm; Potency, µM (series often up to 114 µM), for inactives: top-dose activity change, negative = inhibition, hits mostly inhibitors; actives 3% (n = 360,000); AID 485364; note: nearly all actives have a fitted effect of over 60% in size
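First, TGR (20 nM dispensed) and NADPH were mixed with compound. Second, a 15 min room-temperature incubation followed. Third, further NADPH and then DTNB were added to start the reaction. Finally, TNB absorbance was monitored kinetically.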
* hit, by the source's call; u = inconclusive; x = not tested or not shown; ! = not active in a repeat; [ ] = dose if it differs, or a comment. Unless noted, calls come from the whole dose curve; as a rule, active = well fitted curve in the direction sought with a large enough effect; inconclusive = small, poorly fitted or top-dose-only effect, or another doubt; inactive = no such curve, though single readings can be large; an effect the other way counts as inactive or inconclusive. % is set by controls: 0 for no effect and ±100 for the full control effect; potency is the fitted concentration of half-maximal effect.

SMILES	FMDV antiviral	HCV inhibitor	LASV entry inh	Marburg entry inh	RE007 growth inh	Sm TGR inh
CCOc1ccc(-n2c(-c3ccccc3)c[n+]3c2CCCCC3)cc1	u	u	x	x	2.5%	-2.0%
COc1ccccc1C(=O)Nc1nnc(SCC(=O)NC2CCCC2)s1	0.4%	u	u	11.2µM*	-5.0%	1.1%
O=C(c1cc(S(=O)(=O)N2CCN(c3ccccc3)CC2)ccc1Cl)N1CCCC(C(F)(F)F)C1 (stereo unspecified)	u	7.94µM*	u	u	6.2%	-9.9%
Cc1ccn(CCC(=O)NCC2Cc3cc(Cl)cc(-c4ccc5[nH]ccc5c4)c3O2)n1 (stereo unspecified)	-1.9%	x	x	x	x	x
O=c1c(-c2ccco2)[n+]([O-])c2ccccc2n1OCc1ccccc1[N+](=O)[O-]	-12.7%	u	0.5%[46.1 µM]	8.2%[46.1 µM]	-9.5%	15.8µM*
CN(c1ccccc1)S(=O)(=O)c1cccc(NC(=O)Cn2cnc3ccccc3c2=O)c1	u	2.82µM*	u	-15.7%	-5.7%	-4.0%
CC(=O)/C=C/n1c(=S)oc2ccccc21	3.16µM*	4.47µM*	u	13µM*	39.8µM*	2.51µM*
CC1(C)CC[C@]2(C(=O)n3ccnc3)CC[C@]3(C)[C@H](C(=O)C=C4[C@@]5(C)C=C(C#N)C(=O)C(C)(C)[C@@H]5CC[C@]43C)[C@@H]2C1	1.41µM*	u	2.51µM*	2.51µM*	-10.6%	x
OC1(c2cccs2)CN(c2ccccc2)C2=[N+]1CCCC2 (stereo unspecified)	-1.3%	13.5%	-1.2%	-22.8%[46.1 µM]	-6.2%	0.6%
Cc1ncc2c(c1CNC(=O)c1ccccc1F)CCN(C(=O)c1csc(-c3cccs3)n1)C2	-8.3%	x	x	x	x	x
COc1ccc(CCNC(=O)c2cccc(S(=O)(=O)N3CCCCCC3)c2)cc1	-28.4%	-18.7%	x	3.0%	-10.0%	-7.1%
CCCN1CCC(=O)N([C@H](CSc2ccccc2)CC(C)C)CC1	68.6%	5.8%	x	x	0.4%	u
COCCNC(=S)N/N=C(\C)c1ccc2cc(OC)ccc2c1	-26.3%	u	8.2µM*	u	-25.0%	-11.3%
O=C(NCc1ccc2c(c1)OCO2)c1c[nH]c2ccc(S(=O)(=O)N3CCOCC3)cc2c1=O	-11.9%	0.2%	0.517µM*	-2.5%	-14.5%	-7.7%
Cc1cccc(C)c1Nc1c(-c2ccsc2)nc2cccc(C)n12	0.0%	x	3.9%[46.1 µM]	13.6%[46.1 µM]	x	0.7%
CN(C)c1ccc(/C=C/c2cc[n+](C)cc2)cc1	-24.5%	1.78µM*	u	u	u	-29.2%
Cc1ccc(S(=O)(=O)N2CCOCC2)cc1C(=O)OCC(=O)c1ccc[nH]1	-25.7%	11.2µM*	x	x	-1.6%	-5.3%
COc1ccc(NC(=O)CSc2nnc(NC(=O)Nc3ccccc3)s2)c(OC)c1	-5.7%	x	6.0%[46.1 µM]	x	x	7.9%
C/C(=N\NC(=O)c1ccc(F)cc1)c1ccccn1	-30.4%	2.51µM*	x	x	u	0.0%
CN(C)c1c(-c2ccccc2)cc(-c2ccccc2)[nH]c1=O	x	x	x	x	x	15.8µM*
Cc1ccc(Cl)cc1N1CCN(C(=O)c2cnc(N3CCOCC3)c3ccccc23)CC1	u	x	u	x	x	5.5%
COc1cc2ccccc2cc1C(=O)Nc1cc(C)ccn1	3.4%	12.6µM*	-4.1%[46.1 µM]	u	-2.1%	-22.0%
CCOC(=O)c1oc2ccccc2c1NC(=O)CCl	u	5.1%	x	1.5%	-10.8%	5.62µM*
CCC(COC)NC(=O)c1cnn(-c2ncc3c(n2)-c2ccccc2CC3)c1C (stereo unspecified)	29.2%	x	x	x	x	x
Cc1cnc(-c2nc3ccccc3n2C(C(=O)NC(C)(C)C)c2cc3ccccc3o2)cn1 (stereo unspecified)	14.7%	x	x	x	1.5%	x
SMILES	FMDV antiviral	HCV inhibitor	LASV entry inh	Marburg entry inh	RE007 growth inh	Sm TGR inh
Cc1ccc2ncc3c(-c4ccccc4)nn(CC(=O)NC4CCCCC4)c3c2c1	1.3%	x	1.7%[46.1 µM]	x	x	1.9%
COC(=O)C1=C(C(=O)OC)[C@@H]2N(C)c3ccccc3[C@@]23C[C@@H](C(=O)OC)N(C(=O)Nc2cccc(C#N)c2)C3=N1	x	x	x	27.4%[14.2 µM]	x	x
COc1ccccc1CNC(=O)CSc1ncc2c(n1)-c1cc(Cl)ccc1N(Cc1ccccc1)S2(=O)=O	-20.4%	x	-3.3%[46.1 µM]	x	x	-2.8%
COc1ccc(/C=N/NC(=O)c2cccnc2)cc1CSc1nc2ccccc2s1	35.5µM*	-10.1%	-23.7%	-16.5%	-2.5%	1.4%
COc1ccc(NC(=O)c2cccc([N+](=O)[O-])c2)cc1	27.1%	u	u	1.3%[46.1 µM]	-11.0%	5.5%
Cc1c(Cl)cccc1NC(CC(=O)c1ccccc1)C(=O)OCC(=O)c1cccs1 (stereo unspecified)	44.9%	6.5%	5.5%	-11.7%	u	8.91µM*
COc1ccccc1-c1ccnc(-n2ncc(C(=O)NC(C)(C)CO)c2C2CC2)n1	25.9%	x	x	x	x	x
O=C(CSc1nccc(-c2cccs2)n1)Nc1cccc(Cl)c1	-22.6%	u	-27.5%	13.8%[14.2 µM]	13.4%	0.0%
CC1CN(C(=O)COC(=O)c2ccc(Cl)c(S(=O)(=O)N3CCCCC3)c2)CC(C)O1 (stereo unspecified)	-8.4%	-28.1%	12.9%[46.1 µM]	-19.4%	1.9%	-0.6%
CCC(C)(C)C1CCC2(CC1)NC(=O)N(CC(=O)NC(C)CCc1ccccc1)C2=O (stereo unspecified)	-12.7%	u	-25.5%[46.1 µM]	11.6%	0.0%	-1.2%
O=S(=O)(c1ccccc1)c1nnn2c1nc(NC1CCN(Cc3ccccc3)CC1)c1cc(Cl)ccc12	-11.0%	u	x	x	-17.7%	-0.3%
COc1ccc(C(C)n2c(C)c3c(C)nnc(C)c3c2C)cc1 (stereo unspecified)	-0.5%	u	13.9%[46.1 µM]	u	3.9%	-26.9%
CC(C)C[C@H]1C(=O)N2CCCC2[C@]2(O)O[C@](NC(=O)[C@@H]3C=C4c5cccc6[nH]c(Br)c(c56)C[C@H]4N(C)C3)(C(C)C)C(=O)N12 (stereo partly specified)	x	x	x	10µM*	x	x
CN(C)c1ccc(C=Nc2ccccc2C(N)=O)cc1	-36.9%	-1.5%	u	14.6µM*	-25.8%	-10.0%
Cc1ccc2c(c1)c1c(n2C)C(=O)CCC1	4.2%	3.98µM*	5.4%	9.8%	-7.2%	1.8%
O=C(Nc1ccccc1)Nc1ncc([N+](=O)[O-])s1	10µM*	u	7.08µM*	u	-13.4%	4.9%
C/C(=C\c1ccccc1)C(=O)n1nnc2ccccc21	-17.2%	-6.1%	u	9.0%	-8.7%	20µM*
